The source made the active and inactive calls. Rule for the calls: active = hit-call score of the fitted dose curve at least 0.9, where 1 is the maximum; inactive = score below 0.9.
Tests used:
[1] = read-out: Macrophage colony-stimulating factor (MCSF), CSF1 (gene 1435); experiment: BSK_hDFCGF_MCSF: BioMAP Diversity Plus: hDFCGF Assay for Macrophage colony-stimulating factor (MCSF) Biomarker Activity (AID 2283060); details: primary human foreskin fibroblasts; actives raise or lower the signal
Method in brief: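 M-CSF levels, determined by ELISA, are taken at 24 h after dosing human skin fibroblasts. Responses in either direction are fitted with DMSO serving as the baseline.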

[2] = BSK_hDFCGF_SRB: Viability Assessment in the BioMAP Diversity Plus: hDFCGF Assay (AID 2283061); details: primary human foreskin fibroblasts;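 note: cells exposed to compound for 24 h before the read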
Method in brief: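 Cells were dosed with test chemical, cultured 24 h, fixed with 10% TCA, then stained with 0.1% SRB and read at 560 nm. The fibroblasts were human foreskin primary cells, and DMSO served as baseline.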

[3] = read-out: TIMP metallopeptidase inhibitor 1 (TIMP1), TIMP1 (gene 7076); experiment: BSK_hDFCGF_TIMP1: BioMAP Diversity Plus: hDFCGF Assay for TIMP metallopeptidase inhibitor 1 (TIMP1) Biomarker Activity (AID 2283062); details: primary human foreskin fibroblasts; actives raise or lower the signal
Method in brief: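 Fibroblasts from human foreskin are treated with test chemical and harvested at 24 h. TIMP-1 is quantified by ELISA, and gain or loss of signal is scored against DMSO.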

[4] = read-out: Monokine induced gamma interferon (MIG), CXCL9 (gene 4283); experiment: BSK_hDFCGF_MIG: BioMAP Diversity Plus: hDFCGF Assay for Monokine induced gamma interferon (MIG) Biomarker Activity (AID 2283063); details: primary human foreskin fibroblasts; actives raise or lower the signal
Method in brief: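 MIG signal, determined by ELISA, reflects 24 h chemical exposure of human skin primary fibroblasts. DMSO serves as negative control and baseline.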

[5] = read-out: Matrix Metallopeptidase 1 (MMP1), MMP1 (gene 4312); experiment: BSK_hDFCGF_MMP1: BioMAP Diversity Plus: hDFCGF Assay for Matrix Metallopeptidase 1 (MMP1) Biomarker Activity (AID 2283064); details: primary human foreskin fibroblasts; actives raise or lower the signal
Method in brief: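 hDFCGF primary fibroblasts (human foreskin); chemical added; 24 h; MMP1 by ELISA; bidirectional fit vs DMSO.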

[6] = read-out: Plasminogen activator inhibitor-1 (PAI1), SERPINE1 (gene 5054); experiment: BSK_hDFCGF_PAI1: BioMAP Diversity Plus: hDFCGF Assay for Plasminogen activator inhibitor-1 (PAI1) Biomarker Activity (AID 2283066); details: primary human foreskin fibroblasts; actives raise or lower the signal
Method in brief: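 Human foreskin fibroblasts in the hDFCGF system were dosed with compound for 24 h; PAI-1 was quantified by ELISA. Bidirectional curve fitting used DMSO as negative control and baseline.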

[7] = read-out: Intercellular Adhesion Molecule 1 (ICAM1), ICAM1 (gene 3383); experiment: BSK_KF3CT_ICAM1: BioMAP Diversity Plus: KF3CT Assay for Intercellular Adhesion Molecule 1 (ICAM1) Biomarker Activity (AID 2283067); details: primary human keratinocytes with fibroblasts; actives raise or lower the signal
Method in brief: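 Dose the keratinocyte/fibroblast co-culture, wait 24 h, measure ICAM-1 by ELISA, then fit increases or decreases against DMSO. Cytotoxicity is checked in parallel cultures by SRB total-protein staining.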

[8] = read-out: Interferon-gamma inducible Protein 10 (IP10), CXCL10 (gene 3627); experiment: BSK_KF3CT_IP10: BioMAP Diversity Plus: KF3CT Assay for Interferon-gamma inducible Protein 10 (IP10) Biomarker Activity (AID 2283068); details: primary human keratinocytes with fibroblasts; actives raise or lower the signal
Method in brief: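 Signal is secreted/surface IP-10 by ELISA in a human primary skin co-culture of keratinocytes and foreskin fibroblasts, taken 24 h post-dosing; DMSO served as negative control.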

[9] = BSK_KF3CT_SRB: Viability Assessment in the BioMAP Diversity Plus: KF3CT Assay (AID 2283069); details: primary human keratinocytes with fibroblasts;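 note: fitted for both signal gain and loss against DMSO baseline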
Method in brief: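 Keratinocytes co-cultured with foreskin fibroblasts (human primary); chemical added, 24 h; fix 10% TCA, stain 0.1% SRB, A560. Bidirectional fit vs DMSO.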

[10] = read-out: Interleukin-1 alpha (IL1a), IL1A (gene 3552); experiment: BSK_KF3CT_IL1a: BioMAP Diversity Plus: KF3CT Assay for Interleukin-1 alpha (IL1a) Biomarker Activity (AID 2283070); details: primary human keratinocytes with fibroblasts; actives raise or lower the signal
Method in brief: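 Chemicals were dosed onto co-cultured human keratinocytes and foreskin fibroblasts, IL-1a was quantified by ELISA at 24 h, and activity was fitted in both directions relative to DMSO controls.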

[11] = read-out: TIMP metallopeptidase inhibitor 2 (TIMP2), TIMP2 (gene 7077); experiment: BSK_KF3CT_TIMP2: BioMAP Diversity Plus: KF3CT Assay for TIMP metallopeptidase inhibitor 2 (TIMP2) Biomarker Activity (AID 2283071); details: primary human keratinocytes with fibroblasts; actives raise or lower the signal
Method in brief: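 Human primary keratinocyte/foreskin fibroblast co-culture dosed with chemical and sampled at 24 h. TIMP-2 levels quantified by ELISA; bidirectional fitting against DMSO negative control as baseline.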

[12] = read-out: Transforming growth factor beta 1 (TGFb1), TGFB1 (gene 7040); experiment: BSK_KF3CT_TGFb1: BioMAP Diversity Plus: KF3CT Assay for Transforming growth factor beta 1 (TGFb1) Biomarker Activity (AID 2283072); details: primary human keratinocytes with fibroblasts; actives raise or lower the signal
Method in brief: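 Human keratinocyte plus foreskin fibroblast primary co-culture, dosed with chemical for 24 h. TGF-b1 quantified by ELISA. Activity fitted bidirectionally against DMSO negative control as baseline.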

[13] = read-out: C-C motif chemokine 2 (Homo sapiens) (UniProt P13500); experiment: BSK_KF3CT_MCP1: BioMAP Diversity Plus: KF3CT Assay for Monocyte Chemoattractant Protein 1 (MCP1/CCL2) Biomarker Activity (AID 2283073); details: primary human keratinocytes with fibroblasts; actives raise or lower the signal
Method in brief: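 Keratinocytes and foreskin fibroblasts were co-cultured, dosed with chemical, and sampled 24 h later. MCP-1 was quantified by ELISA, and the endpoint was analyzed with bidirectional fitting using DMSO as negative control.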

[14] = read-out: Matrix Metallopeptidase 9 (MMP9), MMP9 (gene 4318); experiment: BSK_KF3CT_MMP9: BioMAP Diversity Plus: KF3CT Assay for Matrix Metallopeptidase 9 (MMP9) Biomarker Activity (AID 2283074); details: primary human keratinocytes with fibroblasts; actives raise or lower the signal;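 for AC50: MMP9 protein level quantified by ELISA in the co-culture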
Method in brief: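 Human keratinocyte/foreskin fibroblast co-culture; compound added; 24 h; MMP-9 by ELISA; bidirectional fit vs DMSO baseline.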

[15] = read-out: urokinase plasminogen activator (uPA), PLAU (gene 5328); experiment: BSK_KF3CT_uPA: BioMAP Diversity Plus: KF3CT Assay for urokinase plasminogen activator (uPA) Biomarker Activity (AID 2283075); details: primary human keratinocytes with fibroblasts; actives raise or lower the signal
Method in brief: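 ELISA readout of uPA, analyzed for signal gain or loss relative to DMSO, from a human primary keratinocyte–foreskin fibroblast co-culture measured 24 h after chemical treatment.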

CD40, CD40 (gene 958) = experiment: BSK_LPS_CD40: BioMAP Diversity Plus: LPS Assay for CD40 Biomarker Activity (AID 2283076); details: primary human HUVEC with PBMC; actives raise or lower the signal
Method in brief: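 CD40 signal, measured by ELISA, is fitted in both directions relative to DMSO vehicle. The system is an LPS-driven human vascular primary co-culture of endothelial cells and PBMC, sampled 24 h after compound addition.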

[16] = read-out: E-selectin (Homo sapiens) (UniProt P16581); experiment: BSK_LPS_Eselectin: BioMAP Diversity Plus: LPS Assay for Eselectin Biomarker Activity (AID 2283077); details: primary human HUVEC with PBMC; actives raise or lower the signal
Method in brief: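 Signal of E-selectin, detected by ELISA, served as the endpoint; cells were umbilical vein endothelium with PBMC, read 24 h after treatment. DMSO defined baseline, and both increases and decreases were fitted.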

[17] = read-out: Interleukin-8 (IL8), CXCL8 (gene 3576); experiment: BSK_LPS_IL8: BioMAP Diversity Plus: LPS Assay for Interleukin-8 (IL8) Biomarker Activity (AID 2283078); details: primary human HUVEC with PBMC; actives raise or lower the signal
Method in brief: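 Endothelial cells and PBMC from human donors are co-cultured, treated with chemicals and LPS, then assayed for IL-8 by ELISA after 24 h. Parallel SRB staining (0.1% SRB after 10% TCA fixation, 560 nm) flags cytotoxicity.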

[18] = BSK_LPS_SRB: Viability Assessment in the BioMAP Diversity Plus: LPS Assay (AID 2283079); details: primary human HUVEC with PBMC;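 note: total protein by sulforhodamine B absorbance as a cytotoxicity measure; measured one day after compound addition; fitted in both directions against DMSO so loss or gain of signal counts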
Method in brief: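 Overt cytotoxicity was gauged by sulforhodamine B total-protein staining in a primary human vascular endothelial and mononuclear cell co-culture 24 h post-dosing. Activity was fitted in both directions relative to DMSO.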

[19] = read-out: Vascular cell adhesion molecule 1 (VCAM1), VCAM1 (gene 7412); experiment: BSK_hDFCGF_VCAM1: BioMAP Diversity Plus: hDFCGF Assay for Vascular cell adhesion molecule 1 (VCAM1) Biomarker Activity (AID 2283065); details: primary human foreskin fibroblasts; actives raise or lower the signal;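 for AC50: VCAM-1 protein level quantified by ELISA after 24 h chemical exposure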
Method in brief: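 Cells are dosed, cultured for 24 h, then VCAM-1 is quantified by ELISA; signal increases and decreases are both fitted relative to DMSO.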

Measured: AC50

Chain of E-selectin (Homo sapiens) (P16581 whole entry, looked up): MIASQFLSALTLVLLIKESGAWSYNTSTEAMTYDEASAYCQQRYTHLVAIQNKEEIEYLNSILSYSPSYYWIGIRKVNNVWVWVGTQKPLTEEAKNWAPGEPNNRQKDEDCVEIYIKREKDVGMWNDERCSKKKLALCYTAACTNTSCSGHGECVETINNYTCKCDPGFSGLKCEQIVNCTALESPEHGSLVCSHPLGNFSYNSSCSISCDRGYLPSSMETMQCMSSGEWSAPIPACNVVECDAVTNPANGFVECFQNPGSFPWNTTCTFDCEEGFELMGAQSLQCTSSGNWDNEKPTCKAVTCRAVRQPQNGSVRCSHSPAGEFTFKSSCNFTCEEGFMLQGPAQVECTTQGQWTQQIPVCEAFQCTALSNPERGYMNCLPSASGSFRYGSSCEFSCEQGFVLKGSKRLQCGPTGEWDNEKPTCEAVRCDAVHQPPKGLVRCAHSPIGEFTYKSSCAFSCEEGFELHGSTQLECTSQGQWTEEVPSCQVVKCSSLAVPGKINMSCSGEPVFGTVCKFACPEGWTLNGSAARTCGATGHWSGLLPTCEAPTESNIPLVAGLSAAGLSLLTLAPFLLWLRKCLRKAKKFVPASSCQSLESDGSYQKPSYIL

CC=C(C)C=CC=C(C)C
active: [1] 3.97 µM | [6] 0.016 µM | [10] 0.016 µM | [14] 20 µM | [15] 3.13 µM | CD40, CD40 (gene 958) 7.42 µM
not listed: [19]
inactive: all other assays above

Cc1ccc([N+](=O)[O-])cc1N
not listed: [19]
inactive: all other assays above

C=C(C)C(=O)OCCCCCCCCCCCC
not listed: [18] | [19]
inactive: all other assays above

CC/C=C\C/C=C\C/C=C\CCCCCCCC(=O)OC
active: [1] 8.71 µM | [2] 6.53 µM | [3] 10.7 µM | [4] 11.1 µM | [5] 12.3 µM | [19] 8.22 µM | [6] 6.64 µM | [7] 12.3 µM | [8] 20 µM | [9] 20 µM | [10] 12.2 µM | [11] 7.17 µM | [12] 6.41 µM | [13] 5.29 µM | [14] 12.2 µM | [15] 20 µM | CD40, CD40 (gene 958) 20 µM | [16] 30.1 µM | [17] 29 µM

CCCCC1C(=O)N(c2ccccc2)N(c2ccccc2)C1=O
not listed: [18] | [19]
inactive: all other assays above

Oc1ccc(/C=C/c2cc(O)cc(O)c2)cc1
active: [6] 0.474 µM | [10] 3.97 µM | [11] 8.83 µM | [13] 20 µM | [14] 16 µM
not listed: [3] | [18]
inactive: all other assays above

C=CC(=O)OCC(C)OCC(C)OCC(C)OC(=O)C=C (centres undefined)
active: [1] 20 µM | [2] 6.59 µM | [4] 11.3 µM | [5] 27.5 µM | [19] 8.28 µM | [6] 6.86 µM | [7] 18.1 µM | [8] 28.1 µM | [9] 31.9 µM | [10] 20 µM | [13] 10.4 µM | [14] 14.7 µM | [15] 20 µM | CD40, CD40 (gene 958) 6.73 µM | [16] 9.34 µM | [17] 11.9 µM
inactive: [11] | [12]

CCCCCCC=O
not listed: [19]
inactive: all other assays above

c1ccc2sc(SSN3CCOCC3)nc2c1
inactive: [4] | [5] | [11] | [12] | CD40, CD40 (gene 958) | [16] | [17] | [18]
active: [1] 9.39 µM | [2] 7.52 µM | [3] 10.7 µM | [6] 4.82 µM | [7] 10.7 µM | [8] 23.8 µM | [9] 10.3 µM | [10] 12.2 µM | [13] 12.2 µM | [14] 12.6 µM | [15] 12.9 µM

CC(c1cc(C(C)(C)C)cc(C(C)(C)C)c1O)c1cc(C(C)(C)C)cc(C(C)(C)C)c1O
active: [6] 0.358 µM
not listed: [18] | [19]
inactive: all other assays above

O=C1CCCCCCCCCCC1
not listed: [3] | [18]
inactive: all other assays above

CCOC(=O)C1=NN(c2ccc(Cl)cc2Cl)C(C)(C(=O)OCC)C1 (centres undefined)
not listed: [3] | [18]
inactive: all other assays above

C=CC(=O)OCCCCCCOC(=O)C=C
active: [1] 5.72 µM | [2] 5.41 µM | [3] 9.84 µM | [4] 3.3 µM | [5] 12.8 µM | [6] 11.5 µM | [7] 20 µM | [8] 26.6 µM | [9] 20 µM | [10] 11.3 µM | [11] 20 µM | [12] 3.97 µM | [14] 12.5 µM | [15] 20 µM | CD40, CD40 (gene 958) 7.82 µM | [16] 9.18 µM | [17] 4.79 µM
inactive: [13]

Reference: PubChem BioAssay (EPA / NIEHS)
